Among the data in PubChem BioAssay AID651995 (Sanford-Burnham Center for Chemical Genomics, 2013) are inhibition values, retold here.

About 480 (19%) of roughly 2,500 compounds were called active. Only a sample is shown. Unmarked numbers belong to inactive results.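 Rule for the calls: active = mean inhibition above about 25% (limit read from the data); inactive = the rest.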

The nature of this assay: inhibitors of Wnt3a-driven luciferase in Wnt-LIGHT cells – cell-based, luminescence, single concentration, counter-screen for Gli-SUFU antagonist project, confirmation (AID 651995). Conditions: Wnt3a-driven luciferase reporter, at 6.25 µM, stronger effect = higher value.
For `Cc1c(Cl)c([N+](=O)[O-])nn1Cc1ccc(C(=O)N/N=C\c2cc(Cl)ccc2O)o1`, the inhibition was 61.7% (active).

Turning to `COc1ccc2nc(SCC(=O)Nc3c(C)cc(C)cc3C)[nH]c2c1`, the inhibition is -15%.

Consider `CCN(CCO)C(=S)Nc1cc(C(=O)OC)ccc1C(=O)OC`, for which the inhibition was -4.1%.

Take `Cc1cc([N+](=O)[O-])c(-c2ccc(/C=N/n3cnnc3)o2)cc1Cl`: the inhibition is -8.22%.

On to `O=C1/C(=C\c2cccnc2)CN(Cc2ccccc2)C/C1=C\c1cccnc1`, for which the inhibition was -9.32%.

Take `COc1ccccc1/C=C/CN1CCC(CO)(Cc2ccccc2)CC1`: the inhibition is 3.26%.

As for `O=C(O)CCCn1cc(NC(=O)COc2cccc(Cl)c2)cn1`, the inhibition was 6.24%.

As to `COc1ccc(Cn2c(-c3ccc(Cl)cc3)c[n+]3ccccc23)cc1`, the inhibition was -74.3%.

On to `CC(C)Oc1ccc(/C=N/NC(=O)c2nnn(-c3nonc3N)c2CN(C)C2CCCCC2)cc1`, for which the inhibition was -59.5%.

Consider `CCC1CCCCN1CCCNC(=O)Cn1nc(-c2ccccc2)ccc1=O` (stereo not given), for which the inhibition is 12.7%.

With `CC(C)(C)c1ccc(Oc2ccc(N)cc2)cc1`, the inhibition was 106% (active).

For the molecule `CCOC(=O)c1cnc(-n2nc(C)cc2C)nc1NNc1cc(C)nc(-c2ccccc2)n1`, the inhibition was 40.7% (active).

Regarding `COc1ccc(/C=N/N=C2/C(=O)Nc3ccccc32)cc1O`, the inhibition was -23.9%.

For the molecule `COc1ccccc1C1C2=C(COC2=O)Nc2cc3c(cc21)OCO3` (stereo not given), the inhibition is -30.9%.

Turning to `O=C(CN1CCN(S(=O)(=O)c2cc(Cl)ccc2Cl)CC1)c1ccc(O)c(O)c1`, the inhibition is 73.7% (active).

On to `CCn1c(SCc2ccccc2)nc2cc(OC)c(OC)cc2c1=O`, for which the inhibition is -22.5%.

In the case of `CC1(C)Cc2ccccc2/C(=C/C(=O)c2ccccc2)N1`, the inhibition is 9.91%.

For `O=C(NC1CCN(C(=S)Nc2ccc(Cl)cc2)CC1)C1CCCCC1`, the inhibition is -1.08%.

As to `Cc1cccc2nc(CSc3nc4[nH]ncc4c(=O)n3-c3cccc(Cl)c3)cc(=O)n12`, the inhibition is 33.2% (active).

For `CCNC(=S)N(CCN(CC)CC)Cc1cc2cc3c(cc2[nH]c1=O)OCO3`, the inhibition was -0.1%.

As to `COc1cccc(-n2cc(C(=O)O)c3ccccc3c2=O)c1`, the inhibition is 20.7%.

For `O=C(Cn1cc(C(=O)C2CC2)c2ccccc21)Nc1ccccc1Cl`, the inhibition was 26.6% (active).

With `CC(=O)OCCC(C)C`, the inhibition is -9.39%.

As to `C/C(=N\Nc1ccc(Cl)nn1)c1ccccc1O`, the inhibition was -26.7%.

In the case of `CNc1nnc(-c2ccco2)s1`, the inhibition is -3.08%.
